Bioassay records deposited in PubChem by several laboratories.
Mtb BioA inh: blocks M. tuberculosis BioA enzyme activity; purified M. tuberculosis BioA enzyme, plate reader; inhibition, % at 9.99 µM; hit rate 0.096% among 360,000; in the data active means inhibition above about 40%
Yp Topo-I inh: Y. pestis Topo-I inhibition via cleavage products; AID 504884; activity, % at 10 µM; hit rate 0.064% among 360,000; Y. pestis Topo-I cleavage product accumulation, plate reader; in the data active means activity above about 50%, passing the limit was not always enough
Sa ugtP lethal: growth inhibition of S. aureus ugtP deletion strain | growth inhibition, % (no concentration beside the values) | AID 1259309 | S. aureus RN4220 ugtP deletion, OD600 growth, 16 h | hit rate 0.54% among 330,000; in the data active means growth inhibition above about 68%;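 further: plate controls were untreated wells for no effect and antibiotic for full effect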
RN4220 kill: S. aureus RN4220 growth inhibition. inhibition, % (test concentration not listed). hit rate 0.33% among 330,000. OD600, 16 h; in the data active means inhibition above about 85%;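 further: plate controls were untreated cells for no effect and reference antibiotic for full effect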
TcdB GH inh: TcdB glycohydrolase inhibition; P18177; TcdB glycohydrolase enzymatic assay, plate reader; inhibition, % at 9.99 µM; hit rate 0.24% among 350,000; AID 652162; in the data active means inhibition above about 10%
Target sequence (P18177 whole entry, looked up): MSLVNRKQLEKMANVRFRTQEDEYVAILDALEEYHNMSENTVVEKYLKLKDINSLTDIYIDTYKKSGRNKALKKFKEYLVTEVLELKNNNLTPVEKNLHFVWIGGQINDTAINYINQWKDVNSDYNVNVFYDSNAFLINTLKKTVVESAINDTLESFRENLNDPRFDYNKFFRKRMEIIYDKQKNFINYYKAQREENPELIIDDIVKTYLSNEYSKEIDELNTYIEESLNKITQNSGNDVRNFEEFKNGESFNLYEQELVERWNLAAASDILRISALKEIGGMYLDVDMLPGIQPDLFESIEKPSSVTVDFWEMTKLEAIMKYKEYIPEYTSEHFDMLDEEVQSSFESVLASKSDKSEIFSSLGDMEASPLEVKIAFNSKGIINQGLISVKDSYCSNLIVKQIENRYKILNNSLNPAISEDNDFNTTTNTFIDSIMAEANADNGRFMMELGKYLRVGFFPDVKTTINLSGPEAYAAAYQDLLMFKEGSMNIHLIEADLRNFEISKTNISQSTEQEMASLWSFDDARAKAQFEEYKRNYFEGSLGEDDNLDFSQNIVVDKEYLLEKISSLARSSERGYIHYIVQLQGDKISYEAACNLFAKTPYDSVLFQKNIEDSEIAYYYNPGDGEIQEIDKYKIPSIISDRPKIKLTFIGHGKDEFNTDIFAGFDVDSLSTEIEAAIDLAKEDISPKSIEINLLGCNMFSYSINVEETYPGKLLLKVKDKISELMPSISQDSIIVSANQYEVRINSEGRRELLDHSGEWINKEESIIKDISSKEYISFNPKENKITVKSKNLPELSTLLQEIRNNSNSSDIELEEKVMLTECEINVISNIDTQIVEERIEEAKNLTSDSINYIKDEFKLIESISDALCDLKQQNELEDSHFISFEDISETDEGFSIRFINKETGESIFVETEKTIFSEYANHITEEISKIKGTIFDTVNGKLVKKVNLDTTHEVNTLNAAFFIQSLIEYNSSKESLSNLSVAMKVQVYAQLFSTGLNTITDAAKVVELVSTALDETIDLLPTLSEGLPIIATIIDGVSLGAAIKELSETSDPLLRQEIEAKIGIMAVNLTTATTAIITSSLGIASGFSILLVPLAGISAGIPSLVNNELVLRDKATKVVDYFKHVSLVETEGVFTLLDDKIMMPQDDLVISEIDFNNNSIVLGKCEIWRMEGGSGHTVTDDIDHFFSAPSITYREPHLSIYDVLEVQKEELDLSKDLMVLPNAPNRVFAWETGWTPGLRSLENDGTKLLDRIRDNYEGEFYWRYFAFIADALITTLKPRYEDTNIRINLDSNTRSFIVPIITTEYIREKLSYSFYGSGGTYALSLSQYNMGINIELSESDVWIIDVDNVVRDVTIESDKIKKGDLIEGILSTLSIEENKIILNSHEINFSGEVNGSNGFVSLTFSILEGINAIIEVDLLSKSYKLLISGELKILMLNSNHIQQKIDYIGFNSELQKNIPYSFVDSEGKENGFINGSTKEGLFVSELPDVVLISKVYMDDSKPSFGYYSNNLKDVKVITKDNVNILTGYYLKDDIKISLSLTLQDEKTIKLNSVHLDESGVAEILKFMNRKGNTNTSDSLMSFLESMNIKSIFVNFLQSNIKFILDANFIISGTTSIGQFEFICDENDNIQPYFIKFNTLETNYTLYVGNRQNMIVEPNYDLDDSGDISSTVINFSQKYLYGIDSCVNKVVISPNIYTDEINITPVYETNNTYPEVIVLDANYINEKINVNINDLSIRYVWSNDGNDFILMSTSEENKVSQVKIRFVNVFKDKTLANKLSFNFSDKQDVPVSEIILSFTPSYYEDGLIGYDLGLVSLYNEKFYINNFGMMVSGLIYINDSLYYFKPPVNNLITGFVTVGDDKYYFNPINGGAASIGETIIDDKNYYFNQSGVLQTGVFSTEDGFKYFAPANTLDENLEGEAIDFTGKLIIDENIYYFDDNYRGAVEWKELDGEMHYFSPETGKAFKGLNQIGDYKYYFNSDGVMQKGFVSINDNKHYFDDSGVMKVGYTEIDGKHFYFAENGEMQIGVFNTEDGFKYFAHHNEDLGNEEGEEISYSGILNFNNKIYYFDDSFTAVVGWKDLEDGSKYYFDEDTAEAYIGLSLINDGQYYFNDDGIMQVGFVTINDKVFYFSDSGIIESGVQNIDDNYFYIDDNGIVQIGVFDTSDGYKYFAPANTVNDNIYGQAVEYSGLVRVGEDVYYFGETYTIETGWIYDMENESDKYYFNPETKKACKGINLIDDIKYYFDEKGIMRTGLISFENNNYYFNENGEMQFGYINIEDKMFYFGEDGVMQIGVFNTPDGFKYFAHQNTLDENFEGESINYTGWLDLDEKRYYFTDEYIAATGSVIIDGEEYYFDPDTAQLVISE
Mtb hypoxia inh: reduces hypoxia-regulated biosensor signal in M. tuberculosis | M. tuberculosis hypoxia-regulated fluorescent reporter, fluorescence | fluorescence inhibition, % (no concentration beside the values) | hit rate 0.1% among 300,000; in the data active means fluorescence inhibition mostly above about 23%, no sharp cut-off; inactive means mostly below about 17%
The depositor's hits bear a star; · = no result given. In the library only some 0.75% were active in any assay of this set; here they are far more common.

SMILES	Mtb BioA inh	Yp Topo-I inh	Sa ugtP lethal	RN4220 kill	TcdB GH inh	Mtb hypoxia inh
NC(=O)c1ccc(C(=O)NN=Cc2cccc(Oc3ccccc3)c2)cc1	·	·	2	3	·	5
CCN1/C(=C/c2cc[n+](C)cc2)C=Cc2cc(C)ccc21	·	-1	100*	54	·	24
COc1ccc2c3c([nH]c2c1)C(C)=NCC3	18	-6	6	8	1	9
CC(C)(C)c1ccc(C(=O)CC(=O)c2cc(Cl)ccc2O)cc1	-1	4	98*	100*	·	1
CCCOc1ccc(C(=O)NNC(=S)NC(=O)c2ccco2)cc1	·	1	90*	87*	1	-6
COc1ccc(OC)c(NC(=O)COC(=O)C=Cc2ccc(Cl)cc2)c1	·	·	-11	5	·	10
Cc1nnc(SCC2=C(C(=O)O)N3C(=O)C(NC(=O)c4cccc(F)c4F)C3SC2)s1 (centres undefined)	·	3	101*	100*	-1	13
CCn1cc(C(=O)O)c(=O)c2cc(F)c(N3CCNCC3)cc21	-1	-4	·	·	·	·
COc1ccccc1NC(=O)CC1SC(=NN=C2CCCc3ccccc32)NC1=O (centres undefined)	·	·	0	-2	·	-1
Cc1cc(-c2ccccc2)n(-c2cc(N/N=C/c3ccccc3O)ncn2)n1	-2	4	·	·	1	·
COCCNc1cc(N)c([N+](=O)[O-])cc1[N+](=O)[O-]	·	-3	9	13	11*	-10
COc1ccc(CN(C)C(=O)c2ccc(NS(=O)(=O)c3ccc(F)cc3)cc2)c(OC)c1	1	29	90*	0	2	0
CCCNC(=O)c1ccc2c(=O)c(O)c(-c3ccc(Cl)c([N+](=O)[O-])c3)[nH]c2c1	1	2	·	·	1	·
CC(C)[C@@H]1CN=C(N)N1C[C@@H]1CCCN1C[C@H](C)N1C[C@@H](Cc2ccccc2)N(CCc2ccc(Cl)c(Cl)c2)C1=N	0	-10	100*	101*	·	·
O=C(N[C@H]1CC[C@H](CCn2cc(-c3cccnc3)nn2)O[C@H]1CO)c1ccccc1F	7	·	·	·	0	·
O=C(NCCCSc1ccccc1)c1cc(Cl)ccc1O	1	10	89*	93*	-2	17
COCC(=O)N1CC[C@H]2[C@@H]1c1cc(-c3ccc(OC)cc3)ccc1N(C)[C@H]2CO	9	·	·	·	14*	·
CCOC(=O)C1=C(C)NC(=S)N(C(C)=O)C1c1ccc(OC)c(OC)c1 (centres undefined)	1	1	-4	-6	1	2
CCOC(=O)Cn1c(C(F)(F)F)nc2nc(Cl)c(Cl)nc21	·	1	·	·	12*	·
COc1ccc(NC(=O)c2cc(-c3cc(C)cc(C)c3O)n[nH]2)cc1Cl	-1	-2	90*	50	·	13
CC(C)NC(=O)N1CC[C@@H]2[C@@H](CO)N(C)c3ccc(-c4ccc(F)cc4)cc3[C@@H]21	·	·	·	·	12*	·
COCCN(C(=O)c1ccccc1F)c1nc(-c2ccc(OC)cc2)cs1	-1	-17	39	-7	2	8
O=C(CCCCCNC(=O)c1ccccc1)NN=Cc1ccccc1	·	·	9	-2	·	3
CCC[C@@H](CN1CCC[C@H]1CN1C(N)=NC[C@@H]1Cc1ccccc1)N1C[C@@H](Cc2ccccc2)N(CCc2ccc(Cl)c(Cl)c2)C1=N	2	-13	·	·	1	·
CC(C)c1ccc2[nH]c3c(c2c1)C1CCN2C(=O)CCCC(C3)C12 (centres undefined)	·	·	-2	7	·	-1
SMILES	Mtb BioA inh	Yp Topo-I inh	Sa ugtP lethal	RN4220 kill	TcdB GH inh	Mtb hypoxia inh
O=C(Cn1nnc(-c2ccccc2Cl)n1)Nc1cccc(S(=O)(=O)N2CCCC2)c1	-2	4	-1	-3	0	5
COc1ccc(C2CC(=O)C=C(C=Cc3ccccc3)C2)cc1OC (centres undefined)	·	·	18	6	·	3
COc1ccc(-c2ccc3c(c2)[C@H]2[C@H](CCN2C(=O)Cc2cccnc2)[C@@H](CO)N3C)cc1	1	·	·	·	11*	·
O=C(Nc1nc(-c2cccs2)cs1)c1ccc(Cl)s1	0	-8	94*	61	0	·
O=C(O)c1ccc2c(c1)N(Cc1cccc(F)c1)C(=O)CS2	0	3	8	2	21*	6
CCOC(=O)c1cc(CC)sc1NC(=O)C(c1ccccc1)c1ccccc1	-4	14	89*	0	·	14
COc1ccc(OCc2n(CC(=O)OC3CC(C)CCC3C(C)C)c3ccccc3[n+]2C)cc1 (centres undefined)	11	8	100*	101*	2	·
CCOC(=O)C1C2COc3ccc(OC)cc3C2N2C(=O)CN(Cc3ccc(F)cc3)C(=O)[C@@]12C (some centres undefined)	·	·	-6	0	·	8
O=C(O)CC1c2cc(F)ccc2S(=O)(=O)N1C1CCN(Cc2ccccc2)CC1 (centres undefined)	·	·	-5	4	·	6
O=[N+]([O-])c1cc(Cl)c2cccnc2c1O	·	4	100*	99*	2	10
Cc1cc(=O)n(-c2ccc(O)cc2)[nH]1	-1	5	82*	18	·	10
O=C(O)c1cc(Nc2cc(Cl)c3nonc3c2[N+](=O)[O-])ccc1O	28	-3	2	7	0	17
COc1ccc(-c2n[nH]c3c2C(c2ccc(OC)c(OC)c2)N(c2ccccc2)C3=O)cc1 (centres undefined)	65*	3	1	2	·	-8
NNc1ccc2c(C(F)(F)F)cc(C(F)(F)F)nc2n1	0	3	15	25	-8	12
CCOC(=O)C1C2COc3ccc(OC)cc3C2N2C(=O)CN(Cc3ccc(C)cc3)C(=O)[C@@]12C (some centres undefined)	·	·	2	-2	·	13
CC(NC(=O)CCC1CCC(=O)N1)c1ccccc1 (centres undefined)	·	·	0	8	·	-3
COc1ccc(C=NNC(=O)c2cccnc2)cc1CN1CCOCC1	·	·	2	2	·	15
Cc1noc(C)c1NC(=O)N(C)CC1Oc2ccc(NS(=O)(=O)c3cn(C)cn3)cc2C(=O)N(C(C)CO)CC1C (centres undefined)	·	·	1	8	·	12
CN1CCC(=O)N(C(CN=[N+]=[N-])Cc2ccccc2)CC1 (centres undefined)	·	·	11	7	·	2
COCC(=O)N1CC[C@@H]2[C@H]1c1cc(-c3ccc(F)cc3)ccc1N(C)[C@H]2CO	13	·	·	·	15*	·
